Measurements: PubChem BioAssay (NCI)
This is part of a sample that, as a whole, favours compounds with a hit. Of some 79,000 tested, about 15% had one in any assay. The source made the active and inactive calls. No stated cut-off is given here; in the data, active means growth inhibition above about 70%; inactive means the rest.

Assay: NCI Yeast Anticancer Drug Screen. Data for the wt1 strain (AID 149);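 further: 0% = growth of vehicle-treated wt1 cultures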
Details: S. cerevisiae wt1 strain (SPY 50644) growth inhibition, hits give high values
Protocol: Growth inhibition of yeast strains with defined genetic alterations is measured as a screen for potential anti-cancer activity. Selected strains with alterations in DNA damage repair or cell cycle control were exposed to compounds and growth inhibition was measured relative to vehicle treated controls. The strain used in this assay is wt1

Measured: growth inhibition

Cc1ccccc1N=Cc1cc(Cl)ccc1O
active: at 100.0 µM 75%
inactive: at 1.2 µM -4% | at 3.7 µM -5% | at 11.0 µM -7% | at 33.0 µM 7%

CN(C)c1ccc(C2CC(C)(O)Oc3cc4c(cc32)OCO4)cc1 (stereo not given)
inactive: at 1.2 µM 0% | at 3.7 µM 5% | at 11.0 µM 1% | at 33.0 µM 1% | at 100.0 µM 7%

CCCC/C=C/C(C)(C(=O)OCC)C(=O)OCC
inactive: at 1.2 µM -5% | at 3.7 µM -5% | at 11.0 µM -5% | at 33.0 µM -7% | at 100.0 µM 3%

CCC(C)OC(=O)Nc1ccc(C)c(NC(=O)OC(C)CC)c1 (stereo not given)
active: at 100.0 µM 73%
inactive: at 1.2 µM -3% | at 3.7 µM 0% | at 11.0 µM -5% | at 33.0 µM 2%

CC(C)c1ccc(NC(=S)NC(=O)c2ccccc2)cc1
inactive: at 1.2 µM -9% | at 3.7 µM -22% | at 11.0 µM 4% | at 33.0 µM 20% | at 100.0 µM 41%

Cc1ccc(S/C(=C\C(=O)O)c2ccccc2)cc1
inactive: at 1.2 µM -6% | at 3.7 µM -7% | at 11.0 µM -8% | at 33.0 µM -2% | at 100.0 µM 10%

C[CH2][Sn]([CH2]C)([O]C(=O)C(N)Cc1ccccc1)[O]C(=O)C(N)Cc1ccccc1 (stereo not given)
inactive: at 1.2 µM 1% | at 3.7 µM 1% | at 11.0 µM 14% | at 33.0 µM 19% | at 100.0 µM 54%

NC(=O)C(=O)NNc1ccccc1
active: at 100.0 µM 94%
inactive: at 1.2 µM 3% | at 3.7 µM 13% | at 11.0 µM 45% | at 33.0 µM 57%
